Bioassay records from PubChem.
TRHR ag: qHTS for Small Molecule Agonists and Allosteric Enhancers of Human TRH Receptor: Primary Screen for Agonists; Thyrotropin-releasing hormone receptor (Homo sapiens), P34981; TRHR cells, calcium flux fluo-8, FDSS agonist mode; activation, % at 2 µM; 360,000 compounds, 0.18% hits
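In this calcium-flux screen, cells bearing human TRHR are dye-loaded with fluo-8, baselined for 10 cycles, then exposed to library compounds; positive kinetic calcium responses during the agonist phase mark hits, with TRH as control.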
D1 agonist: Allosteric Agonists of the Human D1 Dopamine Receptor: qHTS; HEK293 T-REx D1 cells, calcium flux, agonist mode; activation, % at 2 µM; 360,000 compounds, 1% hits
Target sequence (P21728 whole entry, looked up): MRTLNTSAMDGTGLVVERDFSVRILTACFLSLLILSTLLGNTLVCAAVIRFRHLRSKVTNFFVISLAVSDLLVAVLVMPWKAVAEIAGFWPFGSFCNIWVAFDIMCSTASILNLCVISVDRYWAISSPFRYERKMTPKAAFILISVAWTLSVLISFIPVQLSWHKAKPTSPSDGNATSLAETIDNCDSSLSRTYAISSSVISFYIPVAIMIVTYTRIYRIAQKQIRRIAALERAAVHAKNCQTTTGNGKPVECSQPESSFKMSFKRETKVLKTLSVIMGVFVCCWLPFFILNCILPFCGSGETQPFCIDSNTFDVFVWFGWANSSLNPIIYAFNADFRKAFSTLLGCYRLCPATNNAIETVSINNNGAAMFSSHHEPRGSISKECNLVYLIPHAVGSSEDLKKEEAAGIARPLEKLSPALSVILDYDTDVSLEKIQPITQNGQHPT
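Tetracycline-induced HEK293 TREx D1 cells, force-coupled to calcium signalling, were dye-loaded with a no-wash calcium kit. Compound was pin-added after a 10 s baseline. Fluorescence was read kinetically at 1 cycle/s for 180 s, with calcium rises flagged as agonism.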
D1 antagonist: Antagonist of Human D 1 Dopamine Receptor: qHTS | D(1A) dopamine receptor (Homo sapiens), P21728 | HEK293 TREx D1 cells, calcium flux, dopamine EC80; stronger effect = lower value | activity change, negative = inhibition, % at 10 µM | 360,000 compounds, 3.2% hits | AID 504652, 2011; in the data active = activity change below about -30%
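Cells carrying a force-coupled, tetracycline-inducible human D1 receptor report calcium flux. Each well gets a 10 s baseline, compound with 180 s monitoring, then an EC80 dopamine stimulus with a second 180 s kinetic read.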
TRHR enhancer: qHTS for Small Molecule Agonists and Allosteric Enhancers of Human TRH Receptor: Primary Screen for Enhancers; Thyrotropin-releasing hormone receptor (Homo sapiens), P34981; TRHR cells, fluo-8 calcium fluorescence, EC20 TRH enhancement; enhancement, % at 2 µM; 360,000 compounds, 0.66% hits; AID 493056, 2011; in the data active = enhancement above about 30%
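TRHR-expressing cells loaded with fluo-8 calcium dye were read kinetically (ex 480/em 530) during compound addition, then stimulated with an EC20 of TRH (10 nM final). Enhancement of the Gq-mediated intracellular calcium response was scored.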
D1 potentiator: Potentiators of Human D1 Dopamine Receptor: qHTS. D(1A) dopamine receptor (Homo sapiens), P21728. HEK293 TREx D1 cells, calcium flux, dopamine EC20 potentiation. potentiation, % at 10 µM. 360,000 compounds, 0.036% hits; in the data active = potentiation above about 30%
Each line names hits and unclear results; the compound was inactive in the other large screens. An excerpt weighted towards active compounds, which were near 4.6% of everything screened. Rule as the data show it, unless noted: active = activation above about 30%; inactive = the rest.

Cn1c(NCCc2ccccc2)cc(=O)n(C)c1=O	none
Cc1cccc(-n2c(=O)c3ccccc3n(Cc3ccc(F)cc3)c2=O)c1	none
CCOC(=O)c1ccc(NC(C)=O)c([N+](=O)[O-])c1	none
S=C(NCCCN1CCOCC1)N1CCN(c2nc(-c3ccccc3)cs2)CC1	D1 agonist 87.8
OC(COc1ccc(Br)cc1)CN1CCN(c2ccccc2)CC1 (configuration not stated)	D1 antagonist -46
OC1CCCN(CC(O)COc2ccc(-c3ccccc3)cc2)C1 (configuration not stated)	D1 agonist 30
Cc1nc(-c2ccc(S(=O)(=O)N(C)Cc3ccccc3)cc2)co1	none
Cc1c(Cl)cccc1NS(=O)(=O)c1ccc(-c2cnc(C3CC3)o2)cc1	none
COC(=O)Cn1c(O)c(N=NC(=O)c2ccc3c(c2)OCO3)c2ccccc21	D1 antagonist -34.9
O=C1c2ccccc2C(=O)N1CSc1nnnn1-c1ccccc1	none
Cc1ccsc1CCN1C(=O)N(c2ccc(F)cc2)C(=O)C1CC(=O)Nc1ccccc1 (configuration not stated)	D1 antagonist -30
COc1ccc(NC(=O)C2CCN(C(=O)N3CCOc4ccccc43)CC2)cc1	none
CC(/C=N/NC(=O)c1ccncc1)=C\c1ccccc1	none
CC(C)(C)c1cc2cccnc2n1Cc1cccc(Cl)c1	D1 antagonist -30.5
O=S(=O)(NCC(c1ccco1)N1CCN(c2ccccc2)CC1)c1ccc(F)cc1 (configuration not stated)	D1 antagonist -30
CCOc1ccc(NC(=O)CC2C(=O)N(c3ccccc3)C(=O)N2Cc2ccco2)cc1 (configuration not stated)	D1 antagonist -42
O=C(O)c1ccc2c(c1)C(=O)N([C@H](Cc1ccccc1)C(=O)O)C2=O	none
COc1ccc(C2C(=O)N(C3CCCCCC3)CC(=O)N2CCc2ccccc2)cc1 (configuration not stated)	none
C#Cc1ccc(CN2CCC(C(=O)Nc3ccc(Oc4ccccc4)nc3)CC2)cc1	D1 agonist 41
COc1ccccc1N1CCN(c2nc3ccccc3n3cnnc23)CC1	none
CC1S/C(=N/N=C/c2ccco2)N(Cc2ccccc2)C1=O (configuration not stated)	D1 antagonist -40
COc1ccc2c(Sc3ccccc3)c(C(=O)NCCCN3CCCCC3)[nH]c2c1	none
Cn1c2cc(S(C)=O)sc2c2cnn(Cc3ccccc3F)c(=O)c21 (configuration not stated)	none
O=C(O)c1nn(-c2cccc(Cl)c2)c(=O)cc1O	D1 antagonist -44
CC[C@@H]1C=C(C)C[C@H](C)C[C@H](OC)[C@H]2O[C@@](O)(C(=O)C(=O)N3CCCC[C@H]3C(=O)O[C@H](/C(C)=C/[C@@H]3CC[C@@H](O)[C@H](OC)C3)[C@H](C)[C@@H](O)CC1=O)[C@H](C)C[C@@H]2OC	D1 agonist 32
CCC(C)(C)c1ccc(OCCCC[n+]2cccc(C)c2C)c(C(C)(C)CC)c1	D1 agonist 146
CCC1C/C(=C/c2ccco2)C(=O)/C(=C/c2ccco2)C1 (configuration not stated)	D1 agonist 37
O=C(NCCc1ccc(Cl)cc1)c1ccc2c(c1)OCCO2	D1 antagonist -37
O=C(CCS(=O)(=O)c1ccccc1)Nc1ccc(Cl)cn1	none
Cc1c(C(=N)C(C#N)C#N)c(=N)oc2c1ccc1ccccc12	D1 antagonist -41
CC(C)Oc1ccc(CNC(=O)c2ccc3nc(Cc4ccccc4)oc3c2)cc1	D1 agonist 33
COc1ccc([C@]23Cc4ccccc4C(O2)c2c(cc(-c4ccccc4)oc2=O)O3)cc1	none
O=C(N/N=C/c1sc(=O)n(Cc2ccc(Br)cc2)c1Cl)c1ccco1	D1 antagonist -49
COc1c(Cl)cc(Cl)cc1C(=O)Nc1ccc(CN2CCCCC2)cc1	D1 agonist 31
O=C(NCCCN1CCN(c2ccccc2F)CC1)c1ccc2nc(CCc3ccccc3)oc2c1	D1 antagonist -31
Cc1ccc(C)c(SCC(=O)NCC(c2ccco2)N2CCCCC2)c1 (configuration not stated)	none
CCOc1ccc(C(=O)NCc2ccc3c(c2)CCN3C(=O)c2ccc(C)cc2)cc1OCC	D1 antagonist -66
CC1CCCN(CC(O)COc2ccc(Cl)cc2)C1 (configuration not stated)	none
C[C@@H]1CN(S(=O)(=O)c2ccc3c(c2)OCCO3)CCN1S(=O)(=O)c1c(F)cccc1F	D1 antagonist -33
CCn1cc(CN2CCCC(C(=O)Nc3cccc(-n4cccn4)c3)C2)c(C)n1 (configuration not stated)	none
CCOC(=O)c1cc2c(ccn2C)n1CC(=O)N1CCN(c2cccc(C(F)(F)F)c2)CC1	D1 antagonist -38
COCCCNC(=S)N1CCN(c2nc(-c3ccc(F)cc3)cs2)CC1	none
CCOc1ccccc1C(=O)N(Cc1ccc(N(C)C)cc1)Cc1ccco1	none
O=C(CSc1ccc(-c2ccc(F)cc2)nn1)N1CCCc2ccccc21	none
O=C(Nc1ccc2c(c1)C(=O)NC2=O)c1cccc(Cl)c1	D1 antagonist -33
CCc1ccc(C2(C)SC(NC(C)=O)=NN2C(C)=O)cc1 (configuration not stated)	D1 agonist 56
CCc1c(C)sc2c1CCN(Cc1cccc(F)c1)C2c1ccccc1 (configuration not stated)	none
COc1ccc(NC(=O)C(=O)NCC2(c3ccccc3)CCCC2)c(OC)c1	none
Cc1cc(C)c2c(n1)nn1c(C)c(CCC(=O)Nc3ccc(C)c(Cl)c3)c(C)nc21	none
O=C(Nc1ccc2ccccc2c1)c1ccc(Cl)cc1Cl	none
CCOc1ccccc1N(CC(=O)N/N=C(\C)c1cccc(Br)c1)S(C)(=O)=O	none
CCCN1CCC(=O)N([C@H](CN=[N+]=[N-])CC(C)C)CC1	none
N#Cc1c(C(F)(F)F)cc(-c2ccco2)nc1SCc1ccccn1	D1 agonist 31.3
CCCOc1ccc(CNC(=O)C2CCN(C(=O)N3CCOc4ccccc43)CC2)cc1	D1 antagonist -32
CCSC1=N/C(=C\c2ccc(C(=O)O)cc2)C(=O)S1	none
CCOC(=O)c1c(NC(=O)COc2cccc(C)c2C)sc2c1CCCCC2	D1 antagonist -44
Cc1ccc(OCc2cc(C(=O)NCc3ccc(OC(F)(F)F)cc3)no2)cn1	D1 agonist 52
